Measured values as given in PubChem BioAssay AID1851 (National Center for Advancing Translational Sciences (NCATS), 2009).
Values joined by “and” are separate entries in the source; they are usually repeats but may differ in a detail not shown here. Equal entries are not always repeated. Among all 16,000 compounds or so, about 5,800 (36%) were called active. Not shown: some 23% with an inconclusive outcome. Calls follow the shape of the dose curve; as a rule, active = well fitted curve in the direction sought with a large enough effect; inconclusive = small, poorly fitted or top-dose-only effect, or effect the other way; inactive = no such curve, though single readings can be large or run the other way. The list shows a part of the results. Some compounds were tested as several samples or in several runs, with calls that do not always agree.

target: Cytochrome P450 2C19 (Homo sapiens) (UniProt P33261); assay: Cytochrome panel assay with activity outcomes; details: recombinant CYP, pro-luciferin dealkylation, luminescence, p450-cyp2c19; series mostly up to 57.1 µM
Sequence (P33261 whole entry, looked up): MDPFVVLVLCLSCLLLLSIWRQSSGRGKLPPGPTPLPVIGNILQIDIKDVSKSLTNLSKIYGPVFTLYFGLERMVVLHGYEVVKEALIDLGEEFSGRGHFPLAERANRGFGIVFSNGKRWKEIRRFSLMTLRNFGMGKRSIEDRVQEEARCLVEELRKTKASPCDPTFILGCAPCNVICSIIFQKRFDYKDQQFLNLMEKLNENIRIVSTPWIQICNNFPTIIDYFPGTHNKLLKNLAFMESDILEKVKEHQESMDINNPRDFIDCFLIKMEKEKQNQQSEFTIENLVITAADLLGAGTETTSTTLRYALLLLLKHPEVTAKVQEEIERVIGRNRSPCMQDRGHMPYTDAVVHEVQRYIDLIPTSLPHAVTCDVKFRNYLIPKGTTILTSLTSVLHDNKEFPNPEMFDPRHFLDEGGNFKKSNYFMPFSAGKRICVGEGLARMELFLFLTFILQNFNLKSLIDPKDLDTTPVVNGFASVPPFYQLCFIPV
% is scaled to controls: 0 for no effect and ±100 for the full control effect.

Row | SMILES | AC50 | activity, negative = inhibition
1 | O[C@@H](c1cc(-c2ccccc2)nc2c1ccc1ccccc12)[C@@H]1CCCCN1 |  | -42.2% [at 11.4 µM] (inactive)
2 | CC(C)C12CN3CC(C(C)C)(CN(C1)C3c1cccnc1)C2=O (centres undefined) | 14.1 µM (active) | 
3 | C=CCN1C[C@H](C)N([C@H](c2ccc(C(=O)N(CC)CC)cc2)c2cccc(OC)c2)C[C@H]1C | inactive | 
4 | c1ccc2nc(N3CCNCC3)ccc2c1 | inactive | 
5 | CC[C@H](CO)NC(=O)[C@@H]1C=C2c3cccc4c3c(cn4C)C[C@@H]2N(C)C1 | inactive | 
6 | COc1cc(CCN)ccc1O | inactive | 
7 | C/C(=N\OC(=O)NC(C)C)c1sc(-c2ccccc2)nc1C | 10 µM (active) | 
8 | N[C@H](Cc1c[nH]c2ccccc12)P(=O)(O)O |  | 13.8% [at 11.4 µM] (inactive)
9 | CCN1C[C@]2(C)CC[C@H](O)[C@@]34[C@@H]5CC6[C@@H](OC)C[C@@](O)([C@@H]5[C@@H]6O)[C@H](C[C@@H]23)[C@H]14 |  | 12.6% [at 25.6 µM] (inactive)
10 | CC1=CC(=O)C2=C(C)C[C@@H](O)[C@@H]3[C@@H](OC(=O)[C@H]3C)[C@H]12 | inactive | 
11 | O=C(CNS(=O)(=O)c1ccc(Br)s1)N1CCC2(CC1)OCCO2 | 2.82 µM (active) | 
12 | c1ccc(C2CC2)c(OCC2=NCCN2)c1 | inactive | 
13 | Oc1ccc2c3c1O[C@H]1c4oc5ccccc5c4C[C@]4(O)[C@H](C2)N(CC2CC2)CC[C@@]314 | inactive | 
14 | CC[C@]1([C@H]2O[C@@H]([C@@H]3O[C@](O)(CO)[C@@H](C)C[C@H]3C)C[C@H]2C)CC[C@@H]([C@]2(C)CC[C@@]3(C[C@@H](O)[C@@H](C)[C@@H]([C@H](C)[C@H](OC)[C@H](C)C(=O)O)O3)O2)O1 | inactive | 
15 | CCC(COC(=O)NC)NC(=O)Oc1ccccc1 (centres undefined) | inactive | 
16 | O=C(c1ccccc1F)c1cn(Cc2ccccc2)c2ccccc12 | 1.26 µM (active) | 
17 | C[C@@]12CC[C@@H]3c4ccc(O)cc4CC[C@H]3[C@H]1CC[C@H]2O | inactive | 
18 | COc1ccc2[nH]c3c(c2c1)CCN=C3C | inactive | 
19 | CN1CCN(c2cc(N3CCCC3)c([N+](=O)[O-])cc2F)CC1 | 7.94 µM (active) | 
20 | COc1c2c(cc3c1OCO3)CCN(C)C2 | inactive | 
21 | O=C(Cn1ncc2ccsc2c1=O)N1CCC2(CC1)OCCO2 | 22.4 µM (active) | 
22 | C/C(=N\OC(=O)NC(C)C)c1sc(-c2ccc(Cl)cc2)nc1C | 5.01 µM (active) | 
23 | C[C@@H](COc1ccccc1)N(CCCl)Cc1ccccc1 | 10 µM (active) | 
24 | CC(C)CN1CCC2(CC1)CCN(C(=O)Oc1ccccc1)CC2 | inactive | 
25 | C[C@@]12CC(=O)[C@H]3[C@@H](CCC4=CC(=O)CC[C@]43C)[C@H]1CCC2=O | inactive | 

Row | SMILES | AC50 | activity, negative = inhibition
26 | C=C(C)[C@H]1CC[C@]2(CO)CC[C@]3(C)[C@@H](CC[C@H]4[C@@]5(C)CC[C@@H](O)C(C)(C)[C@@H]5CC[C@@]43C)[C@H]12 | inactive | 
27 | COc1ccc(C(=O)NC2CC3CCCC(C2)N3CC(C)C)cc1OC (centres undefined) | inactive | 
28 | O=C(Nc1ccc(C(F)(F)F)cc1)c1cccn(Cc2ccc3c(c2)OC(F)(F)O3)c1=O | 3.16 µM (active) | 
29 | C[C@@H]1O[C@@H](O[C@H]2C[C@@H](O)[C@]3(CO)[C@@H]4[C@@H](O)C[C@]5(C)[C@H]([C@@H]6COC(=O)C6)CC[C@@]5(O)[C@H]4CC[C@@]3(O)C2)[C@H](O)[C@H](O)[C@@H]1O | inactive | 
30 | NCC[C@H](O)C(=O)N[C@H]1C[C@@H](N)[C@@H](O[C@H]2O[C@@H](CN)[C@@H](O)[C@@H](O)[C@@H]2N)[C@@H](O[C@H]2O[C@@H](CO)[C@@H](O)[C@@H]2O)[C@@H]1O |  | 23.6% [at 25.6 µM] (inactive)
31 | C=C[C@]12CN(C)[C@H]3C1[C@@]1(C(=O)Nc4ccccc41)[C@H]1C[C@H]2[C@H]3CO1 | inactive | 
32 | c1ccc2c(c1)Sc1ccccc1N2C[C@H]1CN2CCC1CC2 |  | 38.1% [at 11.4 µM] (inactive)
33 | O=C(Nc1ccc(Cl)cc1C(=O)c1ccccc1Cl)c1ccco1 | 2.82 µM (active) | 
34 | CC[N+](CC)(CC)CCOc1cccc(OCC[N+](CC)(CC)CC)c1OCC[N+](CC)(CC)CC | inactive | 
35 | CNC[C@H](O)c1ccc(O)c(OC)c1 | inactive | 
36 | CC[C@@H]1[C@@H]2C[C@H]3[C@H]4N(C)c5ccccc5[C@@]45C[C@@H]([C@@H]2[C@@H]5O)N3[C@H]1O | inactive | 
37 | NN=C(N)N | inactive | 
38 | C[C@H](N)[C@H](O)c1ccc(O)c(O)c1 | inactive | 
39 | CS(=O)c1ccc(-c2nc(-c3ccc(F)cc3)c(-c3ccncc3)[nH]2)cc1 (centres undefined) | inactive and 39.8 nM (active) | 
40 | COC(=O)Nc1nc2ccc(C(=O)c3cccs3)cc2[nH]1 | inactive | 
41 | NC(=O)c1cc(N2CC2)c([N+](=O)[O-])cc1[N+](=O)[O-] | inactive | 
42 | C1C[C@@H]2CN(CCCN3CCOCC3)[C@@H](C1)O2 |  | -1.65% [at 11.4 µM] (inactive)
43 | O=C(c1cc(-c2ccccc2)nc2ccccc12)N1CCC2(CC1)OCCO2 | 10 µM (active) | 
44 | O=C(O)[C@H]1[C@H](C(=O)O)[C@H]2CC[C@@H]1O2 | inactive | 
45 | Cn1c(O)c(C(c2ccccn2)c2c(O)n(C)c(=S)n(C)c2=O)c(=O)n(C)c1=S | inactive | 
46 | CN1CC[C@@]2(CCCN(C(=O)c3ccncc3)C2)C1 | inactive | 
47 | COc1ccc(C2NCc3ccc4c(c3-n3cccc32)OCO4)cc1OC (centres undefined) | 3.16 µM (active) | 
48 | Cc1[nH]c2ccc(O)cc2c1CCN | inactive and 7.94 µM (active) | 
49 | CCC(=O)O[C@@](Cc1ccccc1)(c1ccccc1)[C@@H](C)CN(C)C |  | 15.8% [at 25.6 µM] (inactive)
